# In PubChem BioAssay AID743060 (The Scripps Research Institute Molecular Screening Center, 2013):
# Several values for one entry are separate records, joined by “and”; a condition that tells them apart may be missing. Equal entries are not always repeated.
# Experiment: T. brucei methionyl-tRNA synthetase enzyme inhibition – biochemical, radioactivity, round 1, late-stage follow-up (AID 743060)
# Settings: purified enzyme, radiolabel aminoacylation, scintillation, 2 h; at 10 µM; stronger effect = higher value
row,Compound,inhibition
1,Cc1cccc(NC(=O)C2CC(=O)n3c(nc4ccccc43)N2)c1 (stereo not given),8.95%
2,CCN(CC)C(=O)C(=O)c1cn(CC(=O)Nc2cccc(OC)c2)c2ccccc12,86.4%
3,CC(C)c1nc2ccc(C(=O)N(C)CCc3nc4ccc(F)cc4[nH]3)cc2o1,-7.17%
4,Cc1cc2cc(C(=O)N3CCCC(c4nc5ccccc5[nH]4)C3)ccc2o1 (stereo not given),78.2%
5,COc1ccccc1-n1c(SCC(=O)Nc2ccc(Cl)cc2)nc(O)c(Cc2ccccc2)c1=O,67%
6,CCN(CC)C(=O)C(=O)c1cn(CC(=O)Nc2cccc(C(F)(F)F)c2)c2ccccc12,99.5%
7,O=C(NCCc1nc2ccccc2[nH]1)c1c(F)cccc1F,1.38%
8,Cc1[nH]c2ccc(Br)cc2c(=O)c1CN1CCCCCC1,86.6%
9,CCOC(=O)N1CCC(Nc2c(Nc3ccc(F)cc3)c(=O)c2=O)CC1,72.7%
10,O=C(CC(=O)Nc1cccc(Cl)c1)NN=Cc1ccccc1,81.1%
11,O=C1CC(NCCc2ccccc2)C(=O)N1c1ccc(Br)cc1 (stereo not given),-9%
12,COc1cccc(NC(=O)CSc2nnc3c(n2)[nH]c2ccc(C)cc23)c1,94.2%
13,O=C(N/C(=C\c1cccnc1)c1nc2ccccc2[nH]1)c1cccc(Br)c1,71.7%
14,CC(=O)c1c[nH]c(C(=O)NCc2cccc(C(F)(F)F)c2)c1,92.7%
15,O=C1CC(SCc2nc3ccccc3[nH]2)C(=O)N1c1cccc(Cl)c1 (stereo not given),52.6%
16,CCN(CC)C(=O)C(=O)c1cn(CC(=O)Nc2ccccc2OC)c2ccccc12,-11.4%
17,Cc1cccc2[nH]c(C3CCCN(C(=O)c4cccc5cccnc45)C3)nc12 (stereo not given),-4.34%
18,COc1cccc(NC(=O)C2CC(=O)n3c(nc4ccccc43)N2)c1 (stereo not given),31.5%

row,Compound,inhibition
1,O=C(NCCc1nc2ccccc2[nH]1)c1ccc(Cl)cc1Cl,94.9%
2,O=C(CN1CCSC1=NCc1ccccc1)c1ccc(Cl)c(Cl)c1,28%
3,O=C(NNC(=O)c1cc(-c2ccc(Cl)c(Cl)c2)nc2ccccc12)Nc1ccccc1,85.5%
4,O=C(NCc1nc2ccccc2[nH]1)C1=C[C@@H](C2CC2)C[C@@H](OCc2ccc(CO)cc2)O1,93.6%
5,CN1CC(=O)N2C(c3cccc([N+](=O)[O-])c3)c3[nH]c4ccccc4c3C[C@H]2C1=O (stereo not given in full),96.7%
6,O=C(NCc1nc2ccccc2[nH]1)C1=C[C@@H](c2ccc(Br)cc2)C[C@@H](OCCCCO)O1,99.9%
7,O=C(Nc1ccc(F)c(Cl)c1)C1CC(=O)n2c(nc3ccccc32)N1 (stereo not given),90.3% and 93.6%
8,O=C(Cn1cc(C(=O)C2CC2)c2ccccc21)Nc1cccc(C(F)(F)F)c1,31.3%
9,O=C(NCCc1nc2ccccc2[nH]1)c1ccc(Cl)c([N+](=O)[O-])c1,99.6%
10,O=C(Cn1cc(C(=O)COc2ccccc2)c2ccccc21)Nc1cccc(C(F)(F)F)c1,-11.8%
11,Cc1ccc2[nH]c3nc(SCC(=O)Nc4ccc(C(F)(F)F)cc4)nnc3c2c1,15.1%
12,CCc1ccc2c(c1)c1nnc(SCC(=O)Nc3ccc4c(c3)OCO4)nc1n2C,-8.11%
13,O=C(Cn1cc(C(=O)c2ccccc2)c2ccccc21)Nc1cccc(C(F)(F)F)c1,65.9%
14,O=C(CCC(=O)Nc1cccc([N+](=O)[O-])c1)NN=Cc1cccs1,74.3%
15,CCN(CC)C(=O)C(=O)c1cn(CC(=O)N(CC)c2ccccc2)c2ccccc12,-7.96%
16,CC(C)OCCCN1CC(=O)N2C(c3cccc([N+](=O)[O-])c3)c3[nH]c4ccccc4c3C[C@H]2C1=O (stereo not given in full),93.1%
17,Cc1ccc(C(=O)NCCc2nc3ccccc3[nH]2)cc1C,-3.55%
